Screening data (PubChem BioAssay)
NLRP3 yeast inh: blocks the NALP3 inflammasome reconstituted in yeast; Yeast reconstituted NLRP3/ASC/caspase-1, beta-gal luminescence, 24 h; inhibition, % at 10 µM; 330,000 tested, 0.39% active;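 active = inhibition of 50% or more; inactive = inhibition below 50%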;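 note: plate controls were induced DMSO wells for no effect and uninduced yeast grown without galactose for full effect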
PfHsp90 yeast 2: growth inhibition of yeast expressing Plasmodium Hsp90 | S. cerevisiae expressing PfHsp90, BacTiter-Glo ATP, 48 h; yeast lacking PDR1 and PDR3 efflux regulators | inhibition, % at 9.4 µM | 310,000 tested, 0.32% active;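 active = every replicate shows inhibition above about 80%, whatever the replicate mean, limit read from the data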;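 note: 0% = DMSO neutral controls and 100% = 20 µM radicicol positive controls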
NALP1 inh: blocks the NALP1 inflammasome reconstituted in yeast. inhibition, % at 10 µM. 280,000 tested, 0.61% active. S. cerevisiae NALP1/ASC/caspase-1 growth, X-gal OD620, 72 h; in the data active = inhibition mostly above about 24%, no sharp cut-off; inactive = mostly below about 32%
TIM10 inh: TIM10 yeast growth inhibition | S. cerevisiae TIM10 strain growth, BacTiter-Glo luminescence, 24 h | inhibition, % at 10 µM | 330,000 tested, 1.4% active | AID 463195;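 active = inhibition of 40% or more at the single tested concentration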;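 note: wild-type TIM10 isogenic control strain grown at permissive 25 °C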
tim10-1 inh: inhibits growth of tim10-1 mutant yeast. S. cerevisiae tim10-1 ts strain growth, BacTiter-Glo, 24 h. inhibition, % at 20 µM. 330,000 tested, 2.2% active. AID 463190;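 active = inhibition of at least 40%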;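 note: mutant grown at 25 °C; 0% = DMSO wells with yeast and 100% = wells holding no yeast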
tim23-1 inh: inhibits growth of tim23-1 mutant yeast | S. cerevisiae tim23-1 growth, BacTiter-Glo luminescence, 24 h | inhibition, % at 20 µM | 330,000 tested, 1.3% active | AID 463212;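 active = growth inhibition of the mutant yeast at or above 50%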;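 note: temperature-sensitive mutant grown at 25 °C; plate controls were DMSO-treated mutant yeast for no effect and medium wells lacking yeast for full effect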
tim10-1 confirm: tim10-1 yeast growth inhibition, confirmed; shares compounds with tim10-1 inh; S. cerevisiae tim10-1 ts strain growth, BacTiter-Glo, 24 h; inhibition, % at 20 µM; 7,400 tested, 56% active; AID 463213;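 active = inhibition of yeast growth at or above a set limit in either of two repeat tests at 20 µM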;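 note: tim10-1 mutant grown at permissive 25 °C to find synthetic lethal compounds; 0% = DMSO yeast wells and 100% = medium wells without yeast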
* marks the source's active call; other numbers are inactive results; / = no result given. A selection: hits, their analogues and other compounds. The true share with any hit is near 4.2%.

SMILES	NLRP3 yeast inh	PfHsp90 yeast 2	NALP1 inh	TIM10 inh	tim10-1 inh	tim23-1 inh	tim10-1 confirm
CC(C)OC(=O)c1sc2nc(-c3ccccc3)ccc2c1N	24.6	-28.3	17.1	-1.1	33.7	19.1	/
N#Cc1nc(COc2ccc(Cl)cc2Cl)oc1N1CCOCC1	18.8	9.9	4.1	31.7	40.5*	29.6	25.1
O=C1CC(C(=O)Nc2ccccc2)S/C(=N\NC(=O)c2ccccc2Cl)N1 (centres undefined)	1.4	3.8	-22.7	-3.8	-11.1	-11.8	/
CC(=O)Nc1ccc(NC2=C(Cl)C(=O)c3ccccc3C2=O)cc1	-2.7	/	0.6	32.8	26.0	29.5	/
CC(NC(=O)c1cccc(Cl)c1)C1CC2CCC1C2 (centres undefined)	4.3	-17.6	29.1	18.7	45.4*	38.0	35.4*
OC(c1cccc(OCc2ccccc2)c1)c1nnc(-c2ccccc2)o1 (centres undefined)	-5.2	-56.8	19.6	16.4	44.0*	17.2	27.8
CCn1c(=O)c(C(=O)NCc2ccccc2)c(O)c2ccccc21	13.8	7.3	7.9	-14.3	-43.4	36.0	/
Cc1ccc(-c2cc(-c3ccccc3)c3c(N)c(S(C)(=O)=O)sc3n2)cc1	11.4	0.3	-4.1	34.3	49.1*	23.6	43.0*
CN(C)c1ccc(P(=O)(OC2CCCCC2)C(O)c2ccncc2)cc1 (centres undefined)	19.3	9.9	22.3	12.7	-3.0	16.0	/
CCOc1ccc(/C=N/NC(=O)c2cc3ccccc3cc2OC)cc1	20.7	-14.1	14.1	12.2	-8.8	10.9	/
COC(=O)c1cn(C(=O)c2ccc(OC)cc2)c2ccccc12	25.2	-8.5	19.8	12.3	42.1*	42.5	17.6
COc1cccc(NC(=S)N/N=C2\CC3CCC2(C)C3(C)C)c1 (centres undefined)	17.2	-136.6	17.9	35.8	41.4*	17.0	30.8*
CC(Cc1c[nH]c2ccccc12)C(=O)N1CCN(c2ccccc2F)CC1 (centres undefined)	9.2	5.6	2.8	2.7	97.5*	17.4	18.5
Cc1nc(Sc2ccc(Br)cc2)c(C#N)c(C)c1[N+](=O)[O-]	-9.0	-2.0	-5.6	19.3	8.0	18.1	/
CC(=O)Nc1ccc(S(=O)(=O)N2CCCCC2c2cccnc2)cc1 (centres undefined)	-0.1	35.3	5.2	-6.0	11.0	-4.3	/
CCn1c(=O)c(C(=O)NCc2ccc(F)cc2)c(O)c2ccccc21	15.3	6.9	2.5	-6.2	-11.9	39.1	/
CN(CC12CC3CC(CC(C3)C1)C2)C(=O)c1ccco1	25.6	-31.8	12.6	17.1	14.6	42.5	/
O=C(CCCN1C(=O)/C(=C/c2cccc(Br)c2)SC1=S)Nc1cccnc1	18.1	-18.7	-3.9	21.4	37.3	24.7	/
CC(C)c1ccc(S(=O)(=O)N2CCN(CC(=O)Nc3ccc4c(c3)OCO4)CC2)cc1	1.5	-10.1	1.1	20.0	52.1*	34.8	40.5*
COc1ccc(-c2oc3ncnc(NCCCN4CCOCC4)c3c2-c2ccc(OC)cc2)cc1	-0.7	28.2	36.0	29.0	41.1*	48.2	23.4
COc1cc(/C=N/Nc2cccc3cccnc23)cc(OC)c1O	9.1	2.6	-11.4	15.5	8.6	12.9	/
CNC(=S)N1N=C(c2cccs2)CC1c1ccc(F)cc1 (centres undefined)	-10.6	-28.0	-6.9	13.2	42.5*	34.8	17.6
CCNC(=O)C1CCCN1C(=O)C(CCCN=C(N)N)NC(=O)C(CC(C)C)NC(=O)C(Cc1cn(Cc2ccccc2)cn1)NC(=O)C(Cc1ccc(O)cc1)NC(=O)C(CO)NC(=O)C(Cc1c[nH]c2ccccc12)NC(=O)C(Cc1cnc[nH]1)NC(=O)C1CCC(=O)N1 (centres undefined)	32.3	/	16.1	11.2	32.2	-3.9	/
CN1C(c2ccccc2)=NO[C@]1(C)c1ccccc1	-6.4	-12.2	/	1.2	4.0	10.2	/
Cc1ccc(C)c(C(=O)OCC(=O)N(C)c2ccccc2)c1	21.7	-28.0	18.2	34.7	55.7*	44.3	43.5*
SMILES	NLRP3 yeast inh	PfHsp90 yeast 2	NALP1 inh	TIM10 inh	tim10-1 inh	tim23-1 inh	tim10-1 confirm
CN(C)S(=O)(=O)c1cccc(C(=O)NCc2cccs2)c1	25.9	-6.7	-0.2	2.2	7.6	20.9	/
CN(C(=O)CSc1nnnn1C)C1(C#N)CCCCC1	-2.0	10.5	/	5.6	12.8	19.1	/
COc1ccc(C(c2c(C)[nH]n(C(N)=S)c2=O)C(C#N)C#N)cc1 (centres undefined)	18.3	-11.9	-1.9	17.7	44.1*	47.4	24.0
COc1ccc(C2CC(=O)c3cnc(Nc4cc(C)cc(C)c4)nc3C2)cc1 (centres undefined)	13.5	/	9.4	36.4	46.4*	30.2	26.6
Cc1ccccc1CNC(=O)c1ccc(Cl)c([N+](=O)[O-])c1	38.8	6.9	29.0	-0.5	43.0*	45.4	22.1
CCOC(=O)N1CCN(C(=O)CSc2nc(=O)n3ccccc3n2)CC1	4.7	9.3	/	13.8	3.5	-2.8	/
COc1ccc(N2CCN(C(=O)CCCN3C(=O)c4cccc5cccc(c45)C3=O)CC2)cc1	20.3	/	-9.2	33.8	49.1*	45.7	19.2
CC(C(=O)Nc1ccccc1)N(c1cccc(Cl)c1)S(C)(=O)=O (centres undefined)	-2.6	-30.3	19.8	18.4	12.4	0.5	/
Cc1ccc2sc(NC(=O)C3CC3)nc2c1C	26.9	32.2	23.0	30.8	46.0*	41.7	3.4
O=C(CCNc1ccc(F)cc1)c1cccc([N+](=O)[O-])c1	15.4	-14.2	40.9	15.4	40.3*	12.8	43.0*
COc1ccc(CNC(=O)C2CCC(CNS(=O)(=O)c3ccccc3)CC2)cc1 (centres undefined)	8.5	0.6	17.1	-4.0	4.9	1.8	/
CCOC(=O)C1CN(S(=O)(=O)c2ccccc2)c2cc(S(=O)(=O)CC)ccc2O1 (centres undefined)	15.3	-112.3	9.2	7.6	27.4	5.8	/
Fc1ccc(N/N=C/C=C/c2ccccc2)c(F)c1	15.8	12.2	/	9.9	68.8*	28.3	49.4*
COC(=O)c1ccccc1NC(=O)NCc1c(C)nn(C)c1C	5.9	10.6	15.4	-9.3	2.7	0.6	/
COc1ccc(NC(=O)N2CCCC(c3nc(-c4ccc(OC)cc4)no3)C2)cc1 (centres undefined)	19.1	6.7	2.6	-4.6	21.6	29.0	/
CCOC(=O)c1sc(-c2ccc(F)cc2)cc1N	-41.1	/	-29.8	26.8	42.4*	45.5	38.7*
COc1ccc(S(N)(=O)=O)cc1C(=O)NNC(=O)C1COc2ccccc2O1 (centres undefined)	1.5	-7.9	/	-7.3	3.9	9.0	/
COC(=O)c1sc(N2C(=O)C(O)=C(C(=O)c3ccc(C)o3)C2c2cc(OC)ccc2OC)nc1C (centres undefined)	10.6	14.2	3.7	-3.4	-4.8	20.6	/
O=C(NC(=S)N1CCN(c2ccc(F)cc2)CC1)C12CC3CC(CC(C3)C1)C2	20.0	-10.5	28.8	-8.3	13.4	-5.2	/
CC1=NNC(=O)C1CC(=O)N/N=C/C=C/c1ccccc1 (centres undefined)	-4.4	7.9	/	-6.7	-5.3	12.2	/
O=S(=O)(c1ccc(-c2csc(-c3cccnc3)n2)cc1)N1CCOCC1	-49.5	-10.0	1.6	16.0	42.1*	24.0	22.8
